Test results: the supplement of paper PMC11732987, “Enantioselective OTUD7B fragment discovery through chemoproteomics screening and high-throughput optimisation” (Communications Chemistry, 2025)

Assays:
Test in all cases: log2 ratio of Biotin-Ahx-Ub-VS probe labelling (fragment/DMSO); higher = less target engagement (more negative = stronger competition), active = hit call of the paper (q ≤ 0.05, log2 ratio ≤ -1)
Conditions in all cases: compound concentration: 200 uM; treatment time: 3 h
USP34 = USP34 (UniProt Q70CQ2)
Chain of USP34 (Q70CQ2 whole entry, the tested form may be a part): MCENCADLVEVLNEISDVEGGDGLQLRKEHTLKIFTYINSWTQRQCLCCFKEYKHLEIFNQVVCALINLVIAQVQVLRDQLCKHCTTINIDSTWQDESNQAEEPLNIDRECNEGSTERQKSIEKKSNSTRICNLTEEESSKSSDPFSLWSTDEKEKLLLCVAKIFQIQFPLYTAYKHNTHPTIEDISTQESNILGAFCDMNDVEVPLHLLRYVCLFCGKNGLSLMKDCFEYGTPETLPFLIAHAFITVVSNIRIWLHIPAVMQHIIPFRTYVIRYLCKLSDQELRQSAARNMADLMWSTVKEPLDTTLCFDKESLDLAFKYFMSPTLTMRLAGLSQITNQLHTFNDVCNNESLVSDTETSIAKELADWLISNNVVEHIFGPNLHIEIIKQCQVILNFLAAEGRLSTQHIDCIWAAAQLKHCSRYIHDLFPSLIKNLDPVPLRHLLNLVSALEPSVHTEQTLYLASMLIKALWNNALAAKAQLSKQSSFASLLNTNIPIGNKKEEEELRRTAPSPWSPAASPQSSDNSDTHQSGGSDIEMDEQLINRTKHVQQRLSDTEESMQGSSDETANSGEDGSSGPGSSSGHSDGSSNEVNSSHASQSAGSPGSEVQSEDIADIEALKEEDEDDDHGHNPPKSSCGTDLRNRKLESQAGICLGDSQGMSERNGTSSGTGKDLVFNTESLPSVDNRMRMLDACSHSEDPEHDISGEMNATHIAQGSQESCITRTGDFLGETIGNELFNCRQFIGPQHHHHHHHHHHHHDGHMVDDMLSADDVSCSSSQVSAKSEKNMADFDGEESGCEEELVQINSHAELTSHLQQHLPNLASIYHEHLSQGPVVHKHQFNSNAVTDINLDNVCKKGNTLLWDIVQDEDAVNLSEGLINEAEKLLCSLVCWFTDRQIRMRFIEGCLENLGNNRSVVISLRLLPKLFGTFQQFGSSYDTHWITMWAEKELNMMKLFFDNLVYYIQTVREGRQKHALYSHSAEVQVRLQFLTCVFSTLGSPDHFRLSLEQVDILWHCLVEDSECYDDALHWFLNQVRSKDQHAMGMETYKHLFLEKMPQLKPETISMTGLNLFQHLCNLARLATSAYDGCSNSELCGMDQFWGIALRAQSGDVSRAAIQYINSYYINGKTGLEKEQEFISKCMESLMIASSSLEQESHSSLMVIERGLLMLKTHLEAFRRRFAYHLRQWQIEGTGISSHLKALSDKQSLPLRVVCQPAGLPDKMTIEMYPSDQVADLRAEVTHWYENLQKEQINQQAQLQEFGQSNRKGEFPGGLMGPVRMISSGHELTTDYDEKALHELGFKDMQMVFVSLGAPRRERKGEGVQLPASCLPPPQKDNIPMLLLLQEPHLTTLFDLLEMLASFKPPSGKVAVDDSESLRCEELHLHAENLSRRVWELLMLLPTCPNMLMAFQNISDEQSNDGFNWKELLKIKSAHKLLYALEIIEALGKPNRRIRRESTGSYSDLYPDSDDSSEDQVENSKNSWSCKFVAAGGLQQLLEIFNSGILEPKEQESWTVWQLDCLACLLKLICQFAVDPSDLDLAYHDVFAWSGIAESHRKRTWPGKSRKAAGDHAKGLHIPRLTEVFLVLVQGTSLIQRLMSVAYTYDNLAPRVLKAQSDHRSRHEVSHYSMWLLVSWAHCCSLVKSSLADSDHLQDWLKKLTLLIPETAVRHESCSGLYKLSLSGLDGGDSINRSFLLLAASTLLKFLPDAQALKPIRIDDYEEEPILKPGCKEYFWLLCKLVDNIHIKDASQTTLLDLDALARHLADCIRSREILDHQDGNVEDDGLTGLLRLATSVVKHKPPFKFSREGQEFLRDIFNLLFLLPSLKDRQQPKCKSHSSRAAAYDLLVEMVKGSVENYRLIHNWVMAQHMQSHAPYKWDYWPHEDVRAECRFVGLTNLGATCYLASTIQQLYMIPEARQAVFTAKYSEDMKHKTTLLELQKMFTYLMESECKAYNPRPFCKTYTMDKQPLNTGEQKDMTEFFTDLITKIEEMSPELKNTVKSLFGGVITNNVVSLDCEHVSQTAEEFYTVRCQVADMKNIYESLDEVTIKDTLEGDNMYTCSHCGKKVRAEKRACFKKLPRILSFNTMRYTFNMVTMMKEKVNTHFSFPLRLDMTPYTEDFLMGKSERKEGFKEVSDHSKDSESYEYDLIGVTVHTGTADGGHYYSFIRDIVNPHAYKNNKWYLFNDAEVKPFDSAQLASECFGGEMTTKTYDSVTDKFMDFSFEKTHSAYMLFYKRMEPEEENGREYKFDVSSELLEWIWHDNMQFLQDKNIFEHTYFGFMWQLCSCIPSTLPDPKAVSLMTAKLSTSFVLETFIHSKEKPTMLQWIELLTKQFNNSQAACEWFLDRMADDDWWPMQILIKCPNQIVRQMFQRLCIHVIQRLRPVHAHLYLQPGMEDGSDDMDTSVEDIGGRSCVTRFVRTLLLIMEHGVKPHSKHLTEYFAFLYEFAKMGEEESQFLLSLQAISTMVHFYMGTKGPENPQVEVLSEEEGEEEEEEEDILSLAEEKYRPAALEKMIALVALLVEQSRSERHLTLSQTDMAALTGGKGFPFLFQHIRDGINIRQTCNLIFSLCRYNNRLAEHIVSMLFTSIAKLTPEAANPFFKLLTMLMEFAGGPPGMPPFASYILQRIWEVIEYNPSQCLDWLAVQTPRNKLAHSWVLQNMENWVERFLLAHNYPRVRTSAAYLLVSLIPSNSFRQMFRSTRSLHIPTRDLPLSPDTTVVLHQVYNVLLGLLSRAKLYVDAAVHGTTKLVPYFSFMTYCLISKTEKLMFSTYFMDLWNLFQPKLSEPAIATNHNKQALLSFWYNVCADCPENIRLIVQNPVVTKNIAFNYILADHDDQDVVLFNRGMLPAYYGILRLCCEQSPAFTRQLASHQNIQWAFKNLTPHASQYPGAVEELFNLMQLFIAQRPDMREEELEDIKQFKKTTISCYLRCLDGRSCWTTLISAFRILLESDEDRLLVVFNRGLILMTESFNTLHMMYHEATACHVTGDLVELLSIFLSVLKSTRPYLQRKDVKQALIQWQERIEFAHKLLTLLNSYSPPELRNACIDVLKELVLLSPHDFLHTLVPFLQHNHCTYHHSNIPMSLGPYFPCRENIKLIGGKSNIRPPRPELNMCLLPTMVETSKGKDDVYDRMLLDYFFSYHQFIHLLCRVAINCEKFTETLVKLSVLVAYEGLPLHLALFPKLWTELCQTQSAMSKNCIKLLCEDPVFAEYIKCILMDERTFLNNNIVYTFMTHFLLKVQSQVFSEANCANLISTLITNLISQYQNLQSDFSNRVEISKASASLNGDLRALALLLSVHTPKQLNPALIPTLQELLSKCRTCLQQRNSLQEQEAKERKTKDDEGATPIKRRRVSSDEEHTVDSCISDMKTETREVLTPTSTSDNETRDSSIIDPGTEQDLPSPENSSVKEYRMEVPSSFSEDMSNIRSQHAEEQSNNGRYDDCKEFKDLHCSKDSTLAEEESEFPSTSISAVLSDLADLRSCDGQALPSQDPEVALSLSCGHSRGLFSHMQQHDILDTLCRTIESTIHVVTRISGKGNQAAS
Method in brief: (§1)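 Average log2 ratios of fragment over vehicle were obtained by unpaired t-test from global-median-normalised Spectronaut label-free quantities. Proteins with ≥2 unique peptides were included. HEK293T lysate (495 µg per sample) was treated in triplicate with fragment at 200 µM or vehicle for 3 h, then with Biotin-Ahx-Ub-VS at 0.5 µM final for 1 h, and labelled DUBs were NeutrAvidin-enriched and run by diaPASEF LC-MS/MS.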

USP36 = target: T1, USP36 (UniProt Q9P275)
T1 sequence (whole entry): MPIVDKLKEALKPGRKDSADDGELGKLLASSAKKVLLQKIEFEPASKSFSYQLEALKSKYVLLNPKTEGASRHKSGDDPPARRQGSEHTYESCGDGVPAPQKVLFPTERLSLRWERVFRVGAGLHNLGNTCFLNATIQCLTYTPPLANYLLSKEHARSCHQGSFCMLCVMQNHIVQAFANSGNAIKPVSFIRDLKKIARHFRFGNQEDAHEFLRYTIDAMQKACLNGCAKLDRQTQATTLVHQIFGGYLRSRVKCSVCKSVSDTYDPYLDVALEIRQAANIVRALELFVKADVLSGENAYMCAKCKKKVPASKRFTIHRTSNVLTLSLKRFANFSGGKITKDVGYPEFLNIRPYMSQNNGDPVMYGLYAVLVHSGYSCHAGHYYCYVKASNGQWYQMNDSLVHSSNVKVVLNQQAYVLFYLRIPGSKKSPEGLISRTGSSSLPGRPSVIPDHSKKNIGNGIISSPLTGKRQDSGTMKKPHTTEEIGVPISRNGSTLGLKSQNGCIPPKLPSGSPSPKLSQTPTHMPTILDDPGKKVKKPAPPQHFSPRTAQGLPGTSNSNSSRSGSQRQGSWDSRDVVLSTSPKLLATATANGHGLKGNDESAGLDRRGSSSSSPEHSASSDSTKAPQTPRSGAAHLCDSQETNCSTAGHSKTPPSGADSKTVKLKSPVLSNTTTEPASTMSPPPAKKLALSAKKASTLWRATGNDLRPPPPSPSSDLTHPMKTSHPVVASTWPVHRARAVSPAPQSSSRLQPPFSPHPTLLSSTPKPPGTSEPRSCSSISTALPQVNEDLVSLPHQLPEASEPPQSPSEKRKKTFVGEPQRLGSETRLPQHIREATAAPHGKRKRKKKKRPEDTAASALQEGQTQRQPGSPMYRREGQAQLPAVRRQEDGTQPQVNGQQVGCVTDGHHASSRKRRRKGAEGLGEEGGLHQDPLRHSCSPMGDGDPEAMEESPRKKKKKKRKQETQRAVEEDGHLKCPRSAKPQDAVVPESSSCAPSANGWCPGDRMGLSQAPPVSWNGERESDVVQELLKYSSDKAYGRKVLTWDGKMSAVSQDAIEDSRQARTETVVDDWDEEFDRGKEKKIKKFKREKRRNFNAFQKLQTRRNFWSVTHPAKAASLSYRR
Method in brief: as §1

USP38 = target: T2, USP38 (UniProt Q8NB14)
T2 sequence (whole entry): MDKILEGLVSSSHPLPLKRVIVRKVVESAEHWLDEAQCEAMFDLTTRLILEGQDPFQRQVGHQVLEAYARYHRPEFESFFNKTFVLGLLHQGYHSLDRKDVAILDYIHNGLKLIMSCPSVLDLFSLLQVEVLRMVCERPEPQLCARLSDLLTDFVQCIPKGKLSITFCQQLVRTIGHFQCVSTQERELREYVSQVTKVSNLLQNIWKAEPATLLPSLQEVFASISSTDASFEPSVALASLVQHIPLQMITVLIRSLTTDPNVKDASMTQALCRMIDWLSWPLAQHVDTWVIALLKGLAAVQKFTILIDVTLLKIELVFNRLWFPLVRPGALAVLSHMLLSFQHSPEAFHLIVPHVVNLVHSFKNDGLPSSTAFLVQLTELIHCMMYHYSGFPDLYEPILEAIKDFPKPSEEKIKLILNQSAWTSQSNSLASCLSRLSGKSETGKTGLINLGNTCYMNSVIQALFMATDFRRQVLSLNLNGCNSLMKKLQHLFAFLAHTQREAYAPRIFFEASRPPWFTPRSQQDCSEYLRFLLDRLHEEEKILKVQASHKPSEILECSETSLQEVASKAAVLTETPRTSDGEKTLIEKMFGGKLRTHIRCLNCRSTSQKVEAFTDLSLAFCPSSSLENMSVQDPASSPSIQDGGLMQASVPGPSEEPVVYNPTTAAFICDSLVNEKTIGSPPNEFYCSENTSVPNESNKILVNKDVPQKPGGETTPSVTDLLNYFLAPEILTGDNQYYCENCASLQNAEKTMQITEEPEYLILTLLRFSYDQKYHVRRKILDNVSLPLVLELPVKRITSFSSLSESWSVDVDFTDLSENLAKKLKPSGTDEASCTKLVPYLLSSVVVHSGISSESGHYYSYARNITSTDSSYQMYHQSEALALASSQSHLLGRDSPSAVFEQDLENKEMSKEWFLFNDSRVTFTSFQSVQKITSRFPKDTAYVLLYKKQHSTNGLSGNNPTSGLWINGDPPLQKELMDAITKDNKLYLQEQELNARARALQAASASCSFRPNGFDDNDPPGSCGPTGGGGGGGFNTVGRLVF
Method in brief: as §1

USP39 = target: T3, USP39 (UniProt Q53GS9)
T3 sequence (whole entry): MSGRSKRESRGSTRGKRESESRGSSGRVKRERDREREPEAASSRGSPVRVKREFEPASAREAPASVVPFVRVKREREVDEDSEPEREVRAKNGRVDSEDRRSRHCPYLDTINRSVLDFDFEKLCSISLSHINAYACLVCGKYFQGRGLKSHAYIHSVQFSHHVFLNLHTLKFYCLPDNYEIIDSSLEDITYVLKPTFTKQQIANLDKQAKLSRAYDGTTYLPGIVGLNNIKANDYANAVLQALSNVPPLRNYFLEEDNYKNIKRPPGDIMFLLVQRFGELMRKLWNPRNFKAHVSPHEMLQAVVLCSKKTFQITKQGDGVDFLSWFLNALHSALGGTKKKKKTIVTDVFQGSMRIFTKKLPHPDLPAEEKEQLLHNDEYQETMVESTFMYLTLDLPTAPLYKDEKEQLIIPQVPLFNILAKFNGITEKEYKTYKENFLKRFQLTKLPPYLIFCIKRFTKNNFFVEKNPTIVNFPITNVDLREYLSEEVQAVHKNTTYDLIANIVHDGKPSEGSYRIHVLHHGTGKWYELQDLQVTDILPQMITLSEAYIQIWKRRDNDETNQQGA
Method in brief: as §1

USP4 = target: T4, USP4 (UniProt Q13107)
T4 sequence (whole entry): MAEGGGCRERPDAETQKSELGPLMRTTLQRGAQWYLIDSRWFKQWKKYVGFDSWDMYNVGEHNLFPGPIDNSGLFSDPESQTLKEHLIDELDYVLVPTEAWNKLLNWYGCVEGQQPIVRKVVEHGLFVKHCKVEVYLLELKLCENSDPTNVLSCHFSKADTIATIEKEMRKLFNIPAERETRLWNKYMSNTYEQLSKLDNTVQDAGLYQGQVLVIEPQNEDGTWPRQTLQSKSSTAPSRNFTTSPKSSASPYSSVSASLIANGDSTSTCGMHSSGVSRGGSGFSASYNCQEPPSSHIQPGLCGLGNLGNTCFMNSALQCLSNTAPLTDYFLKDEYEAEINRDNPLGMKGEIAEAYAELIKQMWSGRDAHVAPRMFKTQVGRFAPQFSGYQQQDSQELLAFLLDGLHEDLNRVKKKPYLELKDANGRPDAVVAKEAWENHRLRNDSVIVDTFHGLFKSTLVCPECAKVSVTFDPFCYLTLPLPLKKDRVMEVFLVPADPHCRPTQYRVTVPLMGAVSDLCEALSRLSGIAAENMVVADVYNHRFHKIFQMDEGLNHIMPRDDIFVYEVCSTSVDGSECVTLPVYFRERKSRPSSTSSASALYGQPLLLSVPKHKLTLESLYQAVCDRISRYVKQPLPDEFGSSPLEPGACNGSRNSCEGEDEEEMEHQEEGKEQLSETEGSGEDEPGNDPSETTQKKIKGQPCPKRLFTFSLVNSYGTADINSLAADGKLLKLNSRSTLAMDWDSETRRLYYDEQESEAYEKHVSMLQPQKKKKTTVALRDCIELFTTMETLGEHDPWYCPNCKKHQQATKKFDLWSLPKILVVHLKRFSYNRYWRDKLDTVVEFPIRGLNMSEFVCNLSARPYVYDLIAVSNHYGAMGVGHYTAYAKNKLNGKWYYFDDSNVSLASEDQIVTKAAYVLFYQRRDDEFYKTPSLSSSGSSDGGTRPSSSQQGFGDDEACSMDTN
Method in brief: as §1

Measured: log2 ratio of Biotin-Ahx-Ub-VS probe labelling

Cc1nc(CC2CCN(C(=O)CCl)CC2)no1
inactive: USP34 -0.459 | USP36 -0.425 | USP38 -0.544 | USP39 0.344 | USP4 -0.686
